# Legend:
# [1] = biological target: T1, Ephrin type-A receptor 3 (Homo sapiens) (UniProt P29320); details: at 10 µM
# T1 sequence (whole entry): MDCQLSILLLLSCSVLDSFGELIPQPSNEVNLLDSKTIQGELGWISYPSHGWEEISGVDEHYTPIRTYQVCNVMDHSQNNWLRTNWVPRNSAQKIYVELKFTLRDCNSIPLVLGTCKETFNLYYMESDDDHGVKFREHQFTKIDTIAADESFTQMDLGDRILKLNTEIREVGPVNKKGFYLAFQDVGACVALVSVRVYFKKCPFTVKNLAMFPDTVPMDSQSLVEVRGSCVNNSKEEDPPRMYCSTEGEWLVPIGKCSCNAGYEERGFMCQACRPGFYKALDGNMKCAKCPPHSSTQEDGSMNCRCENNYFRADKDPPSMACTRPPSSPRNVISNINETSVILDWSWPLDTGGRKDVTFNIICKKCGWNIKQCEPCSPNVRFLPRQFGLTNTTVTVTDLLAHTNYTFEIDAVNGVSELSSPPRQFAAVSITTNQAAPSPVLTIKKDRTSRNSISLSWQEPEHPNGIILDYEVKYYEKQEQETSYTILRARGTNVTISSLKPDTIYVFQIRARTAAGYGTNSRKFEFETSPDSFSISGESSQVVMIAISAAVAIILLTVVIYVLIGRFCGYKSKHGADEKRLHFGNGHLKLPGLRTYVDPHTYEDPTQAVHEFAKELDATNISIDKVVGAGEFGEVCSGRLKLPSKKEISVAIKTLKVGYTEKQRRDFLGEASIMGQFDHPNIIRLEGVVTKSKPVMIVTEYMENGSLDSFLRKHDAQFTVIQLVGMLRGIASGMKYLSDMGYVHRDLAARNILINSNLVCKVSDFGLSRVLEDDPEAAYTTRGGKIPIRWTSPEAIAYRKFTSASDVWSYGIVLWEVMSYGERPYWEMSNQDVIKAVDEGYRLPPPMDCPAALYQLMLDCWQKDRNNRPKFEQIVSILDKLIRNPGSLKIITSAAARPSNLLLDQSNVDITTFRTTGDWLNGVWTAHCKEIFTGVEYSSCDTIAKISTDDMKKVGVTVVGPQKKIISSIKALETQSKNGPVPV
# [2] = biological target: Ephrin type-A receptor 4 (Homo sapiens) (UniProt P54764); details: at 1 µM
# [3] = biological target: Ephrin type-A receptor 4 (Homo sapiens) (UniProt P54764); details: at 10 µM
# [4] = biological target: Ephrin type-A receptor 5 (Homo sapiens) (UniProt P54756); details: at 1 µM
# [5] = biological target: Ephrin type-A receptor 5 (Homo sapiens) (UniProt P54756); details: at 10 µM
# [6] = biological target: Ephrin type-A receptor 7 (Homo sapiens) (UniProt Q15375); details: at 1 µM
# [7] = biological target: Ephrin type-A receptor 7 (Homo sapiens) (UniProt Q15375); details: at 10 µM
# [8] = biological target: T2, Ephrin type-A receptor 8 (Homo sapiens) (UniProt P29322); details: at 1 µM
# T2 sequence (whole entry): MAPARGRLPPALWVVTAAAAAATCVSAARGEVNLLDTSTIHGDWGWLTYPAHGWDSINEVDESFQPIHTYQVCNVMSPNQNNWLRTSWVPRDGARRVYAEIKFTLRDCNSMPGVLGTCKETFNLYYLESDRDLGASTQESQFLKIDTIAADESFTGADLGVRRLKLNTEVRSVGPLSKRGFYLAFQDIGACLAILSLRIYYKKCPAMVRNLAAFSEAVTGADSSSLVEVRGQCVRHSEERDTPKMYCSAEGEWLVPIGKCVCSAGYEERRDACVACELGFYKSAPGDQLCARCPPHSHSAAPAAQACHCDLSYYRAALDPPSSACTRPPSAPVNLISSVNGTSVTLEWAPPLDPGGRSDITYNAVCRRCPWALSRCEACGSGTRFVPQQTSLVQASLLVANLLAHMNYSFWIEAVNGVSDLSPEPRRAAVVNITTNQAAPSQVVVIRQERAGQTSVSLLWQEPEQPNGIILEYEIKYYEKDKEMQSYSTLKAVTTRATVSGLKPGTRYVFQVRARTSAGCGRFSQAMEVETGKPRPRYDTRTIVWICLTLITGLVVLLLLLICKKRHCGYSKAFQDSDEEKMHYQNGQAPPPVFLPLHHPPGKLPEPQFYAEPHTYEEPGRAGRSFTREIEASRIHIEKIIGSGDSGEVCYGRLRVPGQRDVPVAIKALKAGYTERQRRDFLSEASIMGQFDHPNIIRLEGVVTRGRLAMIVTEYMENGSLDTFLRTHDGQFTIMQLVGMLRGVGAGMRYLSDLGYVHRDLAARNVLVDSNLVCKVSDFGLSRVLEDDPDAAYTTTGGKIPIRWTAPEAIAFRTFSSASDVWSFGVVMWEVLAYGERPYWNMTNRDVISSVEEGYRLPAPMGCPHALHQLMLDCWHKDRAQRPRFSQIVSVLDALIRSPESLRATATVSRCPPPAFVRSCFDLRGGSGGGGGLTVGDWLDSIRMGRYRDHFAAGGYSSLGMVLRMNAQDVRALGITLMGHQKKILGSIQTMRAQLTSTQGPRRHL
# [9] = biological target: T2, Ephrin type-A receptor 8 (Homo sapiens); details: at 10 µM
# [10] = biological target: T3, Ephrin type-B receptor 1 (Homo sapiens) (UniProt P54762); details: at 1 µM
# T3 sequence (whole entry): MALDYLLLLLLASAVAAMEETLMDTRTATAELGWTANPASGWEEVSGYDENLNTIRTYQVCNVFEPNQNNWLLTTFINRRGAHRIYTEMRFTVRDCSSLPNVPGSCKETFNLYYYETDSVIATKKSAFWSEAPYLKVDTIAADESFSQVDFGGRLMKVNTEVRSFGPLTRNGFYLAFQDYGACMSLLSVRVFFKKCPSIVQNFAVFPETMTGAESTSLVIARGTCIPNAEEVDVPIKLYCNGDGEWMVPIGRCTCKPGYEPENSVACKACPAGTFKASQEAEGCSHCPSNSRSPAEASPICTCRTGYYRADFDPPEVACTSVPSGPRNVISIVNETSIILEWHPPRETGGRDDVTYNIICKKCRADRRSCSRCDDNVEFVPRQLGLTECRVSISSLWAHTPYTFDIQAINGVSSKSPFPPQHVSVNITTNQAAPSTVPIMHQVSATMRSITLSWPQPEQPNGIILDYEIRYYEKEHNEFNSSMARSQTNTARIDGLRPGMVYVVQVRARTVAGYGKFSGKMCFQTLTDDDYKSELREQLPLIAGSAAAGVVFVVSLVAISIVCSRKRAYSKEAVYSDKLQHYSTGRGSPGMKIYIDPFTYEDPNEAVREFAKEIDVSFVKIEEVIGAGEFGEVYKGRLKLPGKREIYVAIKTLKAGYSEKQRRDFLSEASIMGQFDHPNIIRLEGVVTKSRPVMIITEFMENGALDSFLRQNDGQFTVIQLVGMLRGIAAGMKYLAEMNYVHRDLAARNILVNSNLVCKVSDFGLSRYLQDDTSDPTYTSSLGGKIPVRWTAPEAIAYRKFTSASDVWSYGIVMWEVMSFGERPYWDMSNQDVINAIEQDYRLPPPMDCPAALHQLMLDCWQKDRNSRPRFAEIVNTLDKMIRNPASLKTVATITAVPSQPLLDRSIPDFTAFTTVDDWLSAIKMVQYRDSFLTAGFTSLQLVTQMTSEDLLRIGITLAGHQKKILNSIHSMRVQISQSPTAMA
# [11] = biological target: T3, Ephrin type-B receptor 1 (Homo sapiens); details: at 10 µM
# [12] = biological target: T4, Ephrin type-B receptor 2 (Homo sapiens) (UniProt P29323); details: at 1 µM
# T4 sequence (whole entry): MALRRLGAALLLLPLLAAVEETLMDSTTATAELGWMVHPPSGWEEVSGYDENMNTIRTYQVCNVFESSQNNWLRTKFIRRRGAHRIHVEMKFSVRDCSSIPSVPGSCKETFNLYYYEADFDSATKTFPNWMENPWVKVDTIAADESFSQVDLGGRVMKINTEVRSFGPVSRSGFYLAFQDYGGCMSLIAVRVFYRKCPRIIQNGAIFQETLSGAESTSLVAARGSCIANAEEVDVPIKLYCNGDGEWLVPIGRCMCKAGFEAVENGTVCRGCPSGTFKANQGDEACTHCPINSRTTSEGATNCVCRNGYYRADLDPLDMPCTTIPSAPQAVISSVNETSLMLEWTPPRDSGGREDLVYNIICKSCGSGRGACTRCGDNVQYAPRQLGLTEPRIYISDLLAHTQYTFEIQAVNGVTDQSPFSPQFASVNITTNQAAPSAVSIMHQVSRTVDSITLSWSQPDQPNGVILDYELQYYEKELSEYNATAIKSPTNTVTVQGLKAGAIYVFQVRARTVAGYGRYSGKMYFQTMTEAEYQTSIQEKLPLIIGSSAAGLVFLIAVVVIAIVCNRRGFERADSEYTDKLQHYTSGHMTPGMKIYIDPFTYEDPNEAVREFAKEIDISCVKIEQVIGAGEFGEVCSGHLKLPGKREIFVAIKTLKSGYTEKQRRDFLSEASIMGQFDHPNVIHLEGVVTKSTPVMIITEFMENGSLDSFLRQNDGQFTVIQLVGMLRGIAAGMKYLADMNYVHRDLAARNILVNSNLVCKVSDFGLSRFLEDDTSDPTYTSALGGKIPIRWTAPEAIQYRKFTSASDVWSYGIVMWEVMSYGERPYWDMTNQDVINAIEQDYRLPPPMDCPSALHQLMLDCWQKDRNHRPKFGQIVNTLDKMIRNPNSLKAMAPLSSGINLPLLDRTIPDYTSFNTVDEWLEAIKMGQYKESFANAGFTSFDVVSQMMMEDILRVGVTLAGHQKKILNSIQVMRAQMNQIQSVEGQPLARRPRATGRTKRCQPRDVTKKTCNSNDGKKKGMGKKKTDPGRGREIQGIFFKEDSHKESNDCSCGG
# [13] = biological target: T4, Ephrin type-B receptor 2 (Homo sapiens); details: at 10 µM
# [14] = biological target: T5, Ephrin type-B receptor 3 (Homo sapiens) (UniProt P54753); details: at 1 µM
# T5 sequence (whole entry): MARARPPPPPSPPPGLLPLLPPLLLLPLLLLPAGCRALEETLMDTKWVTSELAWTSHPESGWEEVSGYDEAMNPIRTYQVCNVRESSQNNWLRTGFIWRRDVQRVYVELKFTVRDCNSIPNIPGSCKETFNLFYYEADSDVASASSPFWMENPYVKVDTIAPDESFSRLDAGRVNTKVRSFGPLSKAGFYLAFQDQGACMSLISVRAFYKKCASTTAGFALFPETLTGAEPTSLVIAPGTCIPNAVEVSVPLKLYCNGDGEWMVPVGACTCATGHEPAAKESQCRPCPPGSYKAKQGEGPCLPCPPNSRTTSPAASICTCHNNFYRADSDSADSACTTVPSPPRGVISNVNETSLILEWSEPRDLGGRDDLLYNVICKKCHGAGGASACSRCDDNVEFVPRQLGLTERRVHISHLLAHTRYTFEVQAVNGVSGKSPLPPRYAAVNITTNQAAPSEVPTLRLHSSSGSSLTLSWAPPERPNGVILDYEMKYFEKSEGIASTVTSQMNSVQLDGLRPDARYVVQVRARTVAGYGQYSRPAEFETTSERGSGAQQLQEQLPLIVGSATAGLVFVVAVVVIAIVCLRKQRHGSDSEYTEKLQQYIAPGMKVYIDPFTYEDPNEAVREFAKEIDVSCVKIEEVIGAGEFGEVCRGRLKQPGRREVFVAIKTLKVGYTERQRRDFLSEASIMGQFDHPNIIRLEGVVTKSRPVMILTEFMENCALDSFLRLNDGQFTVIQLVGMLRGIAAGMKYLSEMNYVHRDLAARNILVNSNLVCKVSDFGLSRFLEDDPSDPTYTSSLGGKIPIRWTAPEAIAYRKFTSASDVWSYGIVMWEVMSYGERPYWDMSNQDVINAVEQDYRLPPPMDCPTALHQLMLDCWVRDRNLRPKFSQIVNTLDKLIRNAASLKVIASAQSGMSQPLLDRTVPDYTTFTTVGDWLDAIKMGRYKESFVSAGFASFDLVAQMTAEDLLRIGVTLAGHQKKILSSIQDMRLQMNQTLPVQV
# [15] = biological target: T6, Ephrin type-B receptor 4 (Homo sapiens) (UniProt P54760); details: at 1 µM
# T6 sequence (whole entry): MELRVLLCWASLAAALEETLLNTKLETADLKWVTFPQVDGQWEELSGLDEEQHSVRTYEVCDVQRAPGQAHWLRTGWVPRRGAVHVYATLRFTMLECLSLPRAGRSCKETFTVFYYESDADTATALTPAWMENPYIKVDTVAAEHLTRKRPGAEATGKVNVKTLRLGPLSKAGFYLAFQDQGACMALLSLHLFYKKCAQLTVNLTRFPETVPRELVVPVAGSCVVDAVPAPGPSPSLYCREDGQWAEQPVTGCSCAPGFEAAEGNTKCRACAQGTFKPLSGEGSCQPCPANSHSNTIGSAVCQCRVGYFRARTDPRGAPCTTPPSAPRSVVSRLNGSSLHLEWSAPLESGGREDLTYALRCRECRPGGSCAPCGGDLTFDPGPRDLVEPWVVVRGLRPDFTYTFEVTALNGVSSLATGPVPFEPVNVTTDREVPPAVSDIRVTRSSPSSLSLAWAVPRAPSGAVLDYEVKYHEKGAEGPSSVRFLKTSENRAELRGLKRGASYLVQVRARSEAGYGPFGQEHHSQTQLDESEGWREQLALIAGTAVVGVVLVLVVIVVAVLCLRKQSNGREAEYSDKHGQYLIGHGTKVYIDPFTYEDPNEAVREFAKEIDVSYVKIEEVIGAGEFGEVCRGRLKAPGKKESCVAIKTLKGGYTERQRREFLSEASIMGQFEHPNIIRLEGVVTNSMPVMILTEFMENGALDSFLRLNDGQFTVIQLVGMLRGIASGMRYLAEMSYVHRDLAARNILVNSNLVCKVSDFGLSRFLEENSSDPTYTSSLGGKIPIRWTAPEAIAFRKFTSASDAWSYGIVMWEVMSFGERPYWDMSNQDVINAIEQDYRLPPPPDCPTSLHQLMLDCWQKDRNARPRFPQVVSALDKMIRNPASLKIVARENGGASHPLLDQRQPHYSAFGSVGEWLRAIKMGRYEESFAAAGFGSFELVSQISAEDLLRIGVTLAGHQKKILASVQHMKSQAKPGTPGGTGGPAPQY
# [16] = biological target: T6, Ephrin type-B receptor 4 (Homo sapiens); details: at 10 µM
# [17] = biological target: Receptor tyrosine-protein kinase erbB-4 (Homo sapiens) (UniProt Q15303); details: at 1 µM
# [18] = biological target: Receptor tyrosine-protein kinase erbB-4 (Homo sapiens) (UniProt Q15303); details: at 10 µM
# [19] = biological target: Focal adhesion kinase 1 (Homo sapiens) (UniProt Q05397); details: at 1 µM
# Sequence of Ephrin type-A receptor 4 (Homo sapiens) (P54764 whole entry): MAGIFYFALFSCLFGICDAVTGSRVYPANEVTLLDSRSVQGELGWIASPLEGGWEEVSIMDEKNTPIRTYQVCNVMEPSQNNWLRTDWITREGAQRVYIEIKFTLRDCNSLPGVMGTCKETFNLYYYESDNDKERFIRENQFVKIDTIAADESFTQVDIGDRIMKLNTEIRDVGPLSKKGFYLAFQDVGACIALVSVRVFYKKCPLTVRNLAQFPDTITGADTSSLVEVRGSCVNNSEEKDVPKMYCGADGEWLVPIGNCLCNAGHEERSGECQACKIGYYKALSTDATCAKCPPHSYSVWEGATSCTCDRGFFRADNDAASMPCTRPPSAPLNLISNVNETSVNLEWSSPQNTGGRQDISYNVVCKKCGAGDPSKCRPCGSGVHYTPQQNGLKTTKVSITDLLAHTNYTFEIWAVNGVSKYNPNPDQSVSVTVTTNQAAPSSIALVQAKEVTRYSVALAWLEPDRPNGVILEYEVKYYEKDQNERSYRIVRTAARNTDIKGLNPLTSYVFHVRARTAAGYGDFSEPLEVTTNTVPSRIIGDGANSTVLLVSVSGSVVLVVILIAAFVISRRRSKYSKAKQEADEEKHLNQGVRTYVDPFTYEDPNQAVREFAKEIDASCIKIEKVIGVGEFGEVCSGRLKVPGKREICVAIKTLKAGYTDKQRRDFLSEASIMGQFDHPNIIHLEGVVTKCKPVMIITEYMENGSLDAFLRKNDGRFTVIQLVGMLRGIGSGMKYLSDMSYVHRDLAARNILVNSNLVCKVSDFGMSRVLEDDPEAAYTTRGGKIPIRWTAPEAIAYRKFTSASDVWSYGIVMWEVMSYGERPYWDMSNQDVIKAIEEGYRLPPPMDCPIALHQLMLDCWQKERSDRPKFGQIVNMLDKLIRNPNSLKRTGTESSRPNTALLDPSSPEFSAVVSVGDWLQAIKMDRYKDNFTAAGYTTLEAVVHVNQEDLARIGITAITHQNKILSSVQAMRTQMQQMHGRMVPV
# Sequence of Receptor tyrosine-protein kinase erbB-4 (Homo sapiens) (Q15303 whole entry): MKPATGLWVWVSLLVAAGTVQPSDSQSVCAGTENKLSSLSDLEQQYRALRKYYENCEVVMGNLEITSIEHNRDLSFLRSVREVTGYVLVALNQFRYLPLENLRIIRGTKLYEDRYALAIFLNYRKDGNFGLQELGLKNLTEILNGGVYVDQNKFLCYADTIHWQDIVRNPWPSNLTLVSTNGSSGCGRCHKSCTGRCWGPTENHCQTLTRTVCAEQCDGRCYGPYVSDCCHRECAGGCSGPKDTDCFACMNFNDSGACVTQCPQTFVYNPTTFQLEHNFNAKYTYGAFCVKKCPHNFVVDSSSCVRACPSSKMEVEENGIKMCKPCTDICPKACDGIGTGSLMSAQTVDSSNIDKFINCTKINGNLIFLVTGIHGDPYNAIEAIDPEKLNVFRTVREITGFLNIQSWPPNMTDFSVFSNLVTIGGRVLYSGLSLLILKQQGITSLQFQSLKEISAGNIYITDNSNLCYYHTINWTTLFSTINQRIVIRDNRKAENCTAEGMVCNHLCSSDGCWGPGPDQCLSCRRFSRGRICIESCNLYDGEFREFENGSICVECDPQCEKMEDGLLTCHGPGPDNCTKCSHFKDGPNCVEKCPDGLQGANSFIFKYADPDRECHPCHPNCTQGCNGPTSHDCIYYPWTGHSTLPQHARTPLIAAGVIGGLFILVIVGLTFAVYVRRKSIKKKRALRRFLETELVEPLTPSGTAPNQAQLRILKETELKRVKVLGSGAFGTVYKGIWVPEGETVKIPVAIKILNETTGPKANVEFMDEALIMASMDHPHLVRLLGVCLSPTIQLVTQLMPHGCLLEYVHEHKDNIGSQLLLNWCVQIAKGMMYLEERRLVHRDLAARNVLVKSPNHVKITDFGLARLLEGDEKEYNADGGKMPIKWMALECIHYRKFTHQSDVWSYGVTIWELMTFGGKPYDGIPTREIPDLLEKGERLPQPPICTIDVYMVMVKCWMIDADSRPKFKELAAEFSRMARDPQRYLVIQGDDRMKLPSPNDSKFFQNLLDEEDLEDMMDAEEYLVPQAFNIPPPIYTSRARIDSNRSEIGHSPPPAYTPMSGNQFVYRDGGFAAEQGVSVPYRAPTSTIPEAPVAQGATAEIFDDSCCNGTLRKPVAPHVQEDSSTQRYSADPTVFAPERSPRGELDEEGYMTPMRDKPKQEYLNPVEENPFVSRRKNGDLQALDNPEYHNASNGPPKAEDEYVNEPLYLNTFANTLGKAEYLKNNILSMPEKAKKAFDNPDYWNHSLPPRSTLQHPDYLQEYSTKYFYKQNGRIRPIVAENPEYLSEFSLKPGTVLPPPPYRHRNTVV
# Sequence of Ephrin type-A receptor 7 (Homo sapiens) (Q15375 28-998 limits assumed): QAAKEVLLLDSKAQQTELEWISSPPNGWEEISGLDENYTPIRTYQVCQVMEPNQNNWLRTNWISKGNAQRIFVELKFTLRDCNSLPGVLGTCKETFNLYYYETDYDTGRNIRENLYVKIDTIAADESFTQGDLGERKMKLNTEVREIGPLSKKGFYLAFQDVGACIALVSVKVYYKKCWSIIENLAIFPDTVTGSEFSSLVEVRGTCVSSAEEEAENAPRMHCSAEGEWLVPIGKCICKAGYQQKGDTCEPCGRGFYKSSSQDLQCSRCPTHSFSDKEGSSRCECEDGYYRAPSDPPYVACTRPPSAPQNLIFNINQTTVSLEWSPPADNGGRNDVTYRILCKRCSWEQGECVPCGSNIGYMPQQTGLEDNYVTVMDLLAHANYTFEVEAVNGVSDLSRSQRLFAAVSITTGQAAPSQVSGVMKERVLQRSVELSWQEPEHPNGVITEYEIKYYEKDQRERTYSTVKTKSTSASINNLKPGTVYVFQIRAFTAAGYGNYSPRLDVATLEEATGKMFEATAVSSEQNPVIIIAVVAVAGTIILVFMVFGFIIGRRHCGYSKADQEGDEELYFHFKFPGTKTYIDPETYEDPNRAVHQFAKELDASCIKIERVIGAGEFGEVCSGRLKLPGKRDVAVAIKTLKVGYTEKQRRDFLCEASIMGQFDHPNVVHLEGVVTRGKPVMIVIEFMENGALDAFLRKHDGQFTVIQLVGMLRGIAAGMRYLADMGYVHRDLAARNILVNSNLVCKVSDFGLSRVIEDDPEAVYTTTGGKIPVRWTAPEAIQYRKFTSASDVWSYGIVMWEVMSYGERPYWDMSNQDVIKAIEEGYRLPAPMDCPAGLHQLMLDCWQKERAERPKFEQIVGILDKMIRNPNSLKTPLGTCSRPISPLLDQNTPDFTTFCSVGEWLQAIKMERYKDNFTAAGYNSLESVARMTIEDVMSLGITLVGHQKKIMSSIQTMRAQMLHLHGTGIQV
# Sequence of Ephrin type-A receptor 5 (Homo sapiens) (P54756 whole entry): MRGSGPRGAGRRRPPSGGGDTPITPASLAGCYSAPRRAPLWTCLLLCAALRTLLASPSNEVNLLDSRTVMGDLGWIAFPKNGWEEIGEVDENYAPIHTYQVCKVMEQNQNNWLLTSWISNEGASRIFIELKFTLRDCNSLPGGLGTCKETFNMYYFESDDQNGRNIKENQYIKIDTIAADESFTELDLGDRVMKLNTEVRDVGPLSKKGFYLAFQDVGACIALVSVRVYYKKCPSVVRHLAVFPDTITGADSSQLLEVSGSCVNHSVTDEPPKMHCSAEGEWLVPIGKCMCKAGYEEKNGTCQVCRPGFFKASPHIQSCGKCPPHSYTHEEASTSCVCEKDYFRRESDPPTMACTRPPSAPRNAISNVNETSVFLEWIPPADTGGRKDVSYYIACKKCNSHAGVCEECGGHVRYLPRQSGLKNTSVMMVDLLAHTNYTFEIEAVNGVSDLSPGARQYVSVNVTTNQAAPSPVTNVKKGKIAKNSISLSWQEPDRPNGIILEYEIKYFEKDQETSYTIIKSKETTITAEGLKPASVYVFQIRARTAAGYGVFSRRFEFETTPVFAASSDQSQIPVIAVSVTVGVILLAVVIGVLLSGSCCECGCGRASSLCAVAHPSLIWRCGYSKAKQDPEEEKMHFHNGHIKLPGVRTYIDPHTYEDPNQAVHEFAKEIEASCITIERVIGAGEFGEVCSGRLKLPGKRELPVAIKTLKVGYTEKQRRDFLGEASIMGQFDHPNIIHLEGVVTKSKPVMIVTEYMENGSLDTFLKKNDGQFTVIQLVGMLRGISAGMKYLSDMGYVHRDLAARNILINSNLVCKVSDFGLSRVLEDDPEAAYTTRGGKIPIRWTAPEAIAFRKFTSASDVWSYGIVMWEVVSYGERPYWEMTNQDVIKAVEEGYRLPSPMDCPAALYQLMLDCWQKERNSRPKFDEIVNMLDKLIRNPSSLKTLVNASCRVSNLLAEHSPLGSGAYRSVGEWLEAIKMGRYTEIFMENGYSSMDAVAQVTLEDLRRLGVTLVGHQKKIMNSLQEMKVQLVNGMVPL
smiles,measurement,setting,value
CC(C)n1cnc2/c(=N/c3cccc(Cl)c3)nc(NCCO)[nH]c21,residual activity,[1],54%
same,residual activity,[2],110%
same,residual activity,[3],75%
same,residual activity,[4],102%
same,residual activity,[5],43%
same,residual activity,[6],83%
same,residual activity,[7],43%
same,residual activity,[8],97%
same,residual activity,[9],77%
same,residual activity,[10],81%
same,residual activity,[11],20%
same,residual activity,[12],102%
same,residual activity,[13],35%
same,residual activity,[14],108% (inactive)
same,residual activity,[15],67%
same,residual activity,[16],22%
same,residual activity,[17],94%
same,residual activity,[18],107%
same,residual activity,[19],46%
